Source: PubChem BioAssay (Tox21)
Results filed as inconclusive are left out. Entries that show only a call come without a potency. More than one record can exist for a structure, and the calls need not agree. The source made the active and inactive calls. Unless noted, calls follow the shape of the full dose curve.

Target: Progesterone receptor (Homo sapiens) (UniProt P06401)
Experiment: qHTS assay to identify small molecule agonists of the progesterone receptor (PR) signaling pathway (AID 1346784); also: nearly all actives have a fitted effect of over 30% in size
Details: PR-UAS-bla HEK293T, beta-lactamase FRET ratio, 16 h; series mostly up to 92.4 µM
In short: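 Seed PR-UAS-bla HEK 293T cells (2% charcoal-stripped FBS), incubate 6 hr at 37C; add compounds in DMSO, 16 hr at 37C; add LiveBLAzer B/G substrate, 2 hr RT; read fluorescence intensity.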

Progesterone receptor (Homo sapiens), sequence (P06401 whole entry, looked up): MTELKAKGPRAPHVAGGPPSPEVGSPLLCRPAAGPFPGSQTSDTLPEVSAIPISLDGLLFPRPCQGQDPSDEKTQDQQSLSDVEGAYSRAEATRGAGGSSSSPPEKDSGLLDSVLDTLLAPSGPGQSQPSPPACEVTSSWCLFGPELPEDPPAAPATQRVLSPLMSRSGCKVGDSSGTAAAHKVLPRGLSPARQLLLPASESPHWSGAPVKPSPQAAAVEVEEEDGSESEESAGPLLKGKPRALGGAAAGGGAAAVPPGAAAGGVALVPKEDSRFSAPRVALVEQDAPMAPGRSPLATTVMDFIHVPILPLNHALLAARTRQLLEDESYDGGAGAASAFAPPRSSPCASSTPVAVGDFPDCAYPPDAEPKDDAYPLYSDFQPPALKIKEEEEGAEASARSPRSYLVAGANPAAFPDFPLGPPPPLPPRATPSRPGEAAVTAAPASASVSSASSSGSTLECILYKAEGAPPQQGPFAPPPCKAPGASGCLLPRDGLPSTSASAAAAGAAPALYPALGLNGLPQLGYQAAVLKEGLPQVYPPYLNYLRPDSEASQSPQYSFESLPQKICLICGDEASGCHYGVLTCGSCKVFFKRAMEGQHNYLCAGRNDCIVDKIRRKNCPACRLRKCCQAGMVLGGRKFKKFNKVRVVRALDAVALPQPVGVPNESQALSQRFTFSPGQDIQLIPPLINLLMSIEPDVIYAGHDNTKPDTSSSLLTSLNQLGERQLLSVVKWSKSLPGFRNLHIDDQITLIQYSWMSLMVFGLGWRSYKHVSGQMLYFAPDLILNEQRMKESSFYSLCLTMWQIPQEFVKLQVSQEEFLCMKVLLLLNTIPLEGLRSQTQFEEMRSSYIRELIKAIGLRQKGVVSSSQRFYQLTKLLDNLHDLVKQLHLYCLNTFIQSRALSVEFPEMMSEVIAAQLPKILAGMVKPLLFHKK

Row | Compound | Potency
1 | O=C(Cl)OCCOCCOC(=O)Cl | inactive
2 | COc1ccc(C(O)(c2cncnc2)C2CC2)cc1 (configuration not stated) | inactive
3 | CC(=O)OC(c1ccccc1)C(Cl)(Cl)Cl (configuration not stated) | inactive
4 | CCCC[N+]1(C)[C@@H]2CC(OC(=O)[C@H](CO)c3ccccc3)C[C@H]1[C@@H]1O[C@@H]12 (some centres not stated) | inactive
5 | O=C(N/N=C/c1ccc([N+](=O)[O-])o1)c1cc([N+](=O)[O-])cc([N+](=O)[O-])c1O | inactive
6 | CC(C)OC(=O)Cc1ccccc1 | inactive
7 | C=CCSSCC=C | inactive
8 | CCCC1CCCCN1 (configuration not stated) | inactive
9 | c1ccc2c(c1)-c1cccc3cccc-2c13 | inactive
10 | CN1CC[C@]23c4c5ccc(O)c4O[C@H]2[C@@H](O)CC[C@H]3[C@H]1C5 | inactive
11 | C[C@@H]1C[C@@H]([C@H](O)CC2CC(=O)NC(=O)C2)C(=O)[C@@H](C)C1 | inactive
12 | C=CCN1C[C@H](C)N([C@H](c2ccc(C(=O)N(CC)CC)cc2)c2cccc(OC)c2)C[C@H]1C | inactive
13 | CNC(=O)Oc1cccc(N=CN(C)C)c1 | inactive
14 | O=C(NCNC(=O)NC1C(=O)NC(=O)N1CO)NC1C(=O)NC(=O)N1CO (configuration not stated) | inactive
15 | COCc1cnc(C2=NC(C)(C(C)C)C(=O)N2)c(C(=O)O)c1 (configuration not stated) | inactive
16 | C=CCOCC1CO1 (configuration not stated) | inactive
17 | CCC1(C2=NCCN2)Cc2ccccc2O1 (configuration not stated) | inactive
18 | Cc1cccc(C)c1NC1=NCCCS1 | inactive
19 | CN1C[C@H](C(=O)N[C@]2(C)O[C@@]3(O)[C@@H]4CCCN4C(=O)[C@H](Cc4ccccc4)N3C2=O)C=C2c3cccc4[nH]cc(c34)C[C@H]21 | inactive
20 | NC(=O)CF | inactive

Row | Compound | Potency
21 | C[C@H]1[C@@H]2Cc3ccc(O)cc3[C@@]1(C)CCN2C | inactive
22 | CCOC(C(=O)OCCN(C)C)(c1ccccc1)c1ccccc1 | inactive
23 | Oc1cccc(Cl)c1 | inactive
24 | Nc1ccc2c(c1)Cc1ccccc1-2 | inactive
25 | CCCSP(=S)(OCC)Oc1ccc(SC)cc1 (configuration not stated) | inactive
26 | CCOc1cccc(C2(N3CCN(c4ccccc4)CC3)CCC(C)CC2)c1 (configuration not stated) | inactive
27 | O=C(NC(=O)c1cc(F)c(F)cc1Cl)Nc1cc(F)ccc1N1CCC(C(=O)O)CC1 | inactive
28 | CN1CC[C@]23c4c5ccc(O)c4O[C@H]2[C@@H](O)C=C[C@H]3[C@H]1C5 | inactive
29 | O=C(O)C(Cl)(Cl)Br | inactive
30 | O=CC=O | inactive
31 | CCOC(=O)c1cncn1C(C)c1ccccc1 (configuration not stated) | inactive
32 | CC(C)(C#N)C(C)(C)C#N | inactive
33 | N#CC(C#N)=Cc1ccc(O)c(O)c1 | inactive
34 | O=C(Cc1ccccc1)c1ccccc1 | inactive
35 | O=C1CC[C@@]2(O)[C@H]3Cc4ccc(O)c5c4[C@@]2(CCN3CC2CC2)[C@H]1O5 | inactive
36 | CC[N+]1(CCOC(=O)C(O)(c2ccccc2)c2ccccc2)CCCCC1 | inactive
37 | O=C(O)COc1cc(Cl)c(Cl)cc1Cl | inactive
38 | OCCCl | inactive
39 | CCCCNC(=O)OCC#CI | inactive

Target: Progesterone receptor (Homo sapiens) (UniProt P06401)
Experiment: qHTS assay to identify small molecule antagonists of the progesterone receptor (PR) signaling pathway (AID 1346795; active = well fitted inhibition curve with a large enough effect in the signal ratio in the repeat runs, not every such curve was filed as active; the % refers to the signal ratio; also: potency is read from the fitted curve at half-maximal effect)
Details: PR-UAS-bla HEK293T, beta-lactamase FRET ratio, 16 h; series mostly up to 92.4 µM
In short: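 Screening used a GripTite HEK293T line with PR-responsive UAS-beta-lactamase. Cells were challenged with compound in the presence of 1 nM R5020 final for 16 hr at 37C; B/G FRET substrate, 2 hr room temperature, fluorescence.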

Row | Compound | Potency
40 | O=C(Cl)OCCOCCOC(=O)Cl | inactive
41 | COc1ccc(C(O)(c2cncnc2)C2CC2)cc1 (configuration not stated) | inactive
42 | CCCC[N+]1(C)[C@@H]2CC(OC(=O)[C@H](CO)c3ccccc3)C[C@H]1[C@@H]1O[C@@H]12 (some centres not stated) | inactive
43 | O=C(N/N=C/c1ccc([N+](=O)[O-])o1)c1cc([N+](=O)[O-])cc([N+](=O)[O-])c1O | inactive
44 | CC(C)OC(=O)Cc1ccccc1 | inactive
45 | C=CCSSCC=C | inactive
46 | CCCC1CCCCN1 (configuration not stated) | inactive
47 | CN1CC[C@]23c4c5ccc(O)c4O[C@H]2[C@@H](O)CC[C@H]3[C@H]1C5 | inactive
48 | C=CCN1C[C@H](C)N([C@H](c2ccc(C(=O)N(CC)CC)cc2)c2cccc(OC)c2)C[C@H]1C | inactive
49 | CNC(=O)Oc1cccc(N=CN(C)C)c1 | inactive
50 | O=C(NCNC(=O)NC1C(=O)NC(=O)N1CO)NC1C(=O)NC(=O)N1CO (configuration not stated) | inactive
51 | COCc1cnc(C2=NC(C)(C(C)C)C(=O)N2)c(C(=O)O)c1 (configuration not stated) | inactive
52 | C=CCOCC1CO1 (configuration not stated) | inactive
53 | CCC1(C2=NCCN2)Cc2ccccc2O1 (configuration not stated) | inactive
54 | Cc1cccc(C)c1NC1=NCCCS1 | inactive
55 | CN1C[C@H](C(=O)N[C@]2(C)O[C@@]3(O)[C@@H]4CCCN4C(=O)[C@H](Cc4ccccc4)N3C2=O)C=C2c3cccc4[nH]cc(c34)C[C@H]21 | 48.8 µM (active) and inactive
56 | NC(=O)CF | inactive

Row | Compound | Potency
57 | C[C@H]1[C@@H]2Cc3ccc(O)cc3[C@@]1(C)CCN2C | inactive
58 | CCOC(C(=O)OCCN(C)C)(c1ccccc1)c1ccccc1 | inactive
59 | Oc1cccc(Cl)c1 | inactive
60 | Nc1ccc2c(c1)Cc1ccccc1-2 | 6.08 µM (active)
61 | CCOc1cccc(C2(N3CCN(c4ccccc4)CC3)CCC(C)CC2)c1 (configuration not stated) | inactive
62 | O=C(NC(=O)c1cc(F)c(F)cc1Cl)Nc1cc(F)ccc1N1CCC(C(=O)O)CC1 | inactive
63 | CN1CC[C@]23c4c5ccc(O)c4O[C@H]2[C@@H](O)C=C[C@H]3[C@H]1C5 | inactive
64 | O=C(O)C(Cl)(Cl)Br | inactive
65 | CCOC(=O)c1cncn1C(C)c1ccccc1 (configuration not stated) | inactive
66 | N#CC(C#N)=Cc1ccc(O)c(O)c1 | inactive
67 | O=C(Cc1ccccc1)c1ccccc1 | inactive
68 | O=C1CC[C@@]2(O)[C@H]3Cc4ccc(O)c5c4[C@@]2(CCN3CC2CC2)[C@H]1O5 | inactive
69 | CC[N+]1(CCOC(=O)C(O)(c2ccccc2)c2ccccc2)CCCCC1 | inactive
70 | O=C(O)COc1cc(Cl)c(Cl)cc1Cl | inactive
71 | OCCCl | inactive
72 | CCCCNC(=O)OCC#CI | inactive
